We go through 31 compounds from the supplement of paper PMC9844399.

Structures can show the parent of a compound that is named as a salt.
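Note: High-content confocal imaging of branched-DNA amplified FISH in 384-well plates, Hoechst-defined nuclei, score is well value minus plate DMSO median over DMSO robust SD, four wells per compound.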

The assay concerns HeLa. Nature of the assay: MALAT1 nuclear FISH intensity, robust Z-score vs DMSO; higher = more nuclear MALAT1 lncRNA, active = -3 or less. Particulars: 10 µM; 6 h.
As to `NC(=O)N1c2ccccc2C=Cc2ccccc21` [Carbamazepine], the “MALAT1 nuclear FISH intensity” value was -0.0498 (inactive). For `COc1cc2ncnc(Nc3cccc(Cl)c3)c2cc1OC` [Tyrphostin AG 1478] the value was 0.00369 (inactive); for `COc1ccccc1OCC(O)CN1CCN(CC(=O)Nc2c(C)cccc2C)CC1` (stereo unspecified), -0.961 (inactive); for `OCCN1CCN(CCCN2c3ccccc3Sc3ccc(Cl)cc32)CC1` [Perphenazine], 1.63 (inactive). Regarding `CC(=O)N1CCN(c2ccc(OCC3COC(Cn4ccnc4)(c4ccc(Cl)cc4Cl)O3)cc2)CC1` (stereo unspecified) [Ketoconazole], the “MALAT1 nuclear FISH intensity” value was 0.168 (inactive).

Regarding `CNC(=O)c1cc(Oc2ccc(NC(=O)Nc3ccc(Cl)c(C(F)(F)F)c3)c(F)c2)ccn1`, the “MALAT1 nuclear FISH intensity” value is 0.489 (inactive). In the case of `CCCCC(=O)N(Cc1ccc(-c2ccccc2-c2nnn[nH]2)cc1)[C@H](C(=O)O)C(C)C` [Valsartan], the “MALAT1 nuclear FISH intensity” value is 0.00591 (inactive).

Take `CNC(C)C1CCC(N)C(OC2C(N)CC(N)C(OC3OCC(C)(O)C(NC)C3O)C2O)O1` (stereo unspecified) [Gentamycin Sulfate]: the “MALAT1 nuclear FISH intensity” value was 0.205 (inactive). `CNCC[C@@H](Oc1ccccc1C)c1ccccc1`: the “MALAT1 nuclear FISH intensity” value was -0.726 (inactive). The result for `CC(COc1ccccc1)N(CCCl)Cc1ccccc1` (stereo unspecified) reads 0.373 (inactive). The result for `Nc1ncnc2c1ncn2C1CCCO1` (stereo unspecified) reads -1.6 (inactive); that for `CCCCCCCCCCC/C=C\C/C=C\CCCC(=O)O` [Eicosa-5,8-dienoic acid (20:2 n-12)], 1.05 (inactive); that for `CCC[C@H](N[C@@H](C)C(=O)N1[C@H](C(=O)O)C[C@@H]2CCCC[C@@H]21)C(=O)OCC` [Perindopril Erbumine], 1.69 (inactive). As to `CN(C)c1ccc(/C=C2/C(=O)Nc3ccccc32)cc1`, the “MALAT1 nuclear FISH intensity” value was -0.65 (inactive).

Turning to `CC(C(=O)O)c1ccc(-c2ccccc2)c(F)c1` (stereo unspecified) [Flurbiprofen], the “MALAT1 nuclear FISH intensity” value was 0.0689 (inactive). The result for `COc1nc(N)nc2c1ncn2[C@@H]1O[C@H](CO)[C@@H](O)[C@@H]1O` [Nelarabine] reads 0.301 (inactive); that for `CN1CCN2c3ncccc3Cc3ccccc3C2C1` (stereo unspecified) [Mirtazapine], -0.438 (inactive). The result for `C=CC1=C(C(=O)O)N2C(=O)[C@@H](NC(=O)/C(=N\OCC(=O)O)c3csc(N)n3)[C@H]2SC1` [Cefixime] reads -0.58 (inactive).

On to `C[N+](C)(C)CCOC(=O)CCC(=O)OCC[N+](C)(C)C`, for which the “MALAT1 nuclear FISH intensity” value was -3.13 (active). For `COC(=O)Nc1nc2cc(C(=O)c3ccc(F)cc3)ccc2[nH]1` [Flubendazol] the value was 0.604 (inactive); for `CC(=O)O[C@H]1C[C@@H]2CC[C@@H]3[C@H](CC[C@@]4(C)[C@H]3C[C@H]([N+]3(C)CCCCC3)[C@@H]4OC(C)=O)[C@@]2(C)C[C@@H]1N1CCCCC1` [Vecuronium Bromide], -1.33 (inactive). The result for `CC(=O)NC(C)(C)C(=O)N1CCC[C@H]1C(=O)NC(C)(C)C(=O)N[C@@H](C)C(=O)NC(C)(C)C(=O)N[C@@H](C)C(=O)N[C@@H](CCC(N)=O)C(=O)NC(C)(C)C(=O)N[C@H](C(=O)NC(C)(C)C(=O)NCC(=O)N[C@@H](CC(C)C)C(=O)NC(C)(C)C(=O)N1CCC[C@H]1C(=O)N[C@H](C(=O)NC(C)(C)C(=O)NC(C)(C)C(=O)N[C@@H](CCC(=O)O)C(=O)N[C@@H](CCC(N)=O)C(=O)N[C@H](CO)Cc1ccccc1)C(C)C)C(C)C` [Alamethicin] reads -1.85 (inactive); that for `CCCCC[C@H](O)/C=C/C=C\C/C=C\C/C=C\CCCC(=O)O`, 0.441 (inactive); that for `OCCn1cc(-c2ccc3c(c2)CC/C3=N\O)c(-c2ccncc2)n1`, 1.29 (inactive).

Take `CCCCC/C=C\C/C=C\CCCCCCCC(=O)O` [Linoleic acid]: the “MALAT1 nuclear FISH intensity” value was -0.23 (inactive). With `O=C(O)c1cc(-c2ccc(F)cc2F)ccc1O` [Diflunisal], the “MALAT1 nuclear FISH intensity” value is -0.983 (inactive). The result for `OC[C@H]1O[C@@H](O[C@@H]2[C@@H](CO)OC(O)(CO)[C@H]2O)[C@H](O)[C@@H](O)[C@H]1O` (mixture of isomers) [Lactulose] reads -0.821 (inactive); that for `Cc1[nH]c2ccccc2c1CCNC(=O)c1ccccc1F`, -0.887 (inactive).

For the compound `NCCCC(N)(C(=O)O)C(F)F` (stereo unspecified), the “MALAT1 nuclear FISH intensity” value was -0.00313 (inactive). For `CCOC(=O)[C@H](CCc1ccccc1)N[C@@H](C)C(=O)N1CCC[C@H]1C(=O)O` [Enalapril] the value was 0.257 (inactive); for `Cn1c(=O)c2c(ncn2C)n(C)c1=O` [Caffeine], -0.401 (inactive).
